Data published in the supplement of paper PMC3334620.
The full ranking holds about 33,000 sequences; the median of “E-score (-0.5 to 0.5)” is about -0.013, and the highest 2% start at about 0.3. The sample holds the highest values, similar sequences and a random draw of the others, so the mix is not that of the screen.

biological target: T1, Msn1 (UniProt P22148); assay: PBM E-score (8-mer binding enrichment) (E-score (-0.5 to 0.5)); higher = stronger / more preferred TF binding; conditions: protein concentration: 200 nM; construct: GST-full length
T1 sequence: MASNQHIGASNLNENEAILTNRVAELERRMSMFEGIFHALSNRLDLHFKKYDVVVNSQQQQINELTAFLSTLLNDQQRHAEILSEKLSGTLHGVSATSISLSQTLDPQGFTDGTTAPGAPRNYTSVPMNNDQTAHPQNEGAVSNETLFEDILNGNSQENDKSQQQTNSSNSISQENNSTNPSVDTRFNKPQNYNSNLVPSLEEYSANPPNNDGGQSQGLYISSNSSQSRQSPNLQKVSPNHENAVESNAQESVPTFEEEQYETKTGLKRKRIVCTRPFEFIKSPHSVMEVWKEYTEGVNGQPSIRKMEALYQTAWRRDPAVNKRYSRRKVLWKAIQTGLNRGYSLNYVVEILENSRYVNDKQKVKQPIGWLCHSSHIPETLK
In short: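 Universal all-10-mer Agilent arrays, double-stranded by primer extension on fresh or once-stripped slides, were probed with about 100-200 nM GST-tagged yeast transcription factors made by PURExpress. Fluorescent anti-GST detected bound protein, and masliner normalised the scans. E-scores from the Universal PBM Analysis Suite were given to each ungapped eight-base word pooled with its reverse complement.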

Sequence	PBM E-score
ACAGACAC	0.288
GATGGTCA	-0.0299
CTTGTACA	0.311
ACGAGGAT	-0.178
GTACGACA	0.345
CAGGTAGA	-0.142
CCACAAGC	-0.0513
ACTGAACA	0.0547
ATGTCGCC	0.115
CGTGACAG	0.0649
TGCAGGAA	0.0458
CTGTCACA	0.0788
AGAGTTAT	-0.0142
GCGGACAC	0.162
CAAGGACC	0.0568
AATGCCCC	-0.197
CGTGTCTA	0.166
ATCTTCCA	-0.148
ACAGTCGA	-0.0747
ACACTGTC	0.165
CCCAGACC	-0.348
CCCAGCAC	-0.148
AATATTGC	0.218
CCATGGAG	-0.119
CATATGTA	0.245

Sequence	PBM E-score
ATGTCGTC	0.191
AGTATGTA	-0.0186
ACCTTCTG	-0.0438
CTGGGAAA	-0.203
ATGTCCCG	0.474
TAAGGAGA	-0.255
TGTCTTAA	0.375
AACATCCC	0.0693
AGGTCGCG	0.0713
ACTTGTCA	0.369
AGGTCCCA	-0.081
CGTGGCAC	0.0166
TCCATCCA	-0.00245
CCAGACAA	0.258
CACATTTA	0.15
GAGGCGCC	-0.178
GGCTGGAC	-0.135
GGTCGCAA	-0.11
CAACTTTC	-0.0177
CAGCTAGC	-0.19
ATGACAAG	0.298
GGTGTCAC	-0.0252
AAAGTCCT	0.427
TAACAACA	0.0839
GAATGTCA	0.373

Sequence	PBM E-score
ATCGTCTA	0.0246
AATTGTCT	0.406
GCGTGTCA	0.136
AACAAAAC	0.199
AGAACAAG	0.151
AATGACAT	0.42
ACGATGTA	0.00548
CGGTCCTA	-0.185
GACGACAA	0.299
TACTAATA	0.0704
GTACAAAC	0.421
AAAATTGC	0.054
AGCGCAGC	-0.115
GAGTGTGC	0.0104
ACCGCCAG	-0.04
GCTCCCAC	-0.135
AGCGGACT	-0.229
ATGCAGAG	-0.253
CTCTCCCC	-0.213
CCTACCAA	0.133
GACAAGAC	0.311
CGTGTGTC	0.0945
ATTATAAG	0.103
AACTGAGT	-0.00489
GAAGGTGA	-0.0331

Sequence	PBM E-score
ATTTGTCG	0.451
CCTCGAAG	0.0737
CAGAACAC	-0.0663
AGCACATC	-0.0251
CCTGATAC	0.12
GGACAGAA	0.332
TACAGCAA	0.00838
AGACACGA	0.158
AAATTTAA	0.238
AACATGAC	0.0901
AGGGTAAC	-0.177
AAAACCAG	0.152
CTGACAAG	0.161
GTGCCTGA	-0.25
CCAATAGC	-0.0522
AATTTGTC	0.488
TGAGGACA	0.46
GTTTGCCA	-0.0238
ACAAATAA	0.307
CTCCTAGA	-0.0389
TGTCCAAA	0.473
CCAGGGAC	0.0428
AAATTGTC	0.449
ATCTGTCA	0.159
CGAGCTAA	-0.0305

Sequence	PBM E-score
ATATGGAC	0.356
CATGTCCC	0.459
AGCGACAA	0.301
ATGTGTCC	0.438
CACCCTAA	-0.141
AGAGCTCT	-0.265
GTGGTACA	0.13
TGTATCAA	0.325
GCGGATCA	-0.116
GCGGTAGC	0.041
ACAAATCG	0.276
GCACCGAA	0.0642
ATAGACAG	0.202
CTGGACAG	0.0403
AACATGTA	0.186
ACGTACAA	0.234
GACATTCC	0.456
CTGAGCTC	0.0318
AGGGACGC	-0.0191
CTTGTCGC	0.166
CTTGTGTC	0.304
CTTGGAGA	-0.00816
GAGGGTAC	-0.202
CCGGCTAG	-0.141
GCAGGACA	0.47

Sequence	PBM E-score
ACACGGAG	0.00035
GAAGGACA	0.471
ATAATGTG	-0.0687
ACTCTCCG	-0.11
AAGCAAGT	0.00084
AAATTCGT	0.256
AAATTGTT	0.143
CCGTTGTC	0.304
ATACAAAC	0.125
ACTCCCTC	-0.312
GGACATGA	0.467
CGCGGTCC	-0.0855
AACAGAGT	0.128
GTGTCCGA	0.37
TCTGTCCA	0.363
GTCCCACA	0.319
CGACTTCA	0.0948
ATGTAAAG	-0.0428
ATCCTAGA	-0.0654
TCCTTGCA	0.0515
GGTCTGAA	0.0803
GGAGAACA	0.0888
GATGTCCC	0.462
CTTCCAGA	-0.0473
CTTTTGAC	0.0513

Sequence	PBM E-score
GTGTACAA	0.32
TACATACA	0.207
ATCAGGAC	0.307
GTTGTCTA	0.165
GAAATGTA	0.245
GGCGACAA	0.069
ATAAGTCG	0.0746
CCATTTTA	0.259
AGGTCTAG	-0.134
GCTCTGCC	-0.281
GGTGAGAC	0.0221
GCTCTCAC	-0.29
GAAGGACC	-0.139
CAAGACAG	0.0634
ATCTTGCG	-0.0566
AGACAAAT	0.482
TGGGACCA	-0.117
AGAGGCAA	-0.0984
ACGACAAC	0.227
TAATGAAA	0.226
ATTATAAT	0.307
AGTAACGC	-0.119
